Data: the supplement of paper PMC11732987, “Enantioselective OTUD7B fragment discovery through chemoproteomics screening and high-throughput optimisation” (Communications Chemistry, 2025)

Molecular target: T1, VCPIP1 (UniProt Q96JH7)
T1 sequence (whole entry): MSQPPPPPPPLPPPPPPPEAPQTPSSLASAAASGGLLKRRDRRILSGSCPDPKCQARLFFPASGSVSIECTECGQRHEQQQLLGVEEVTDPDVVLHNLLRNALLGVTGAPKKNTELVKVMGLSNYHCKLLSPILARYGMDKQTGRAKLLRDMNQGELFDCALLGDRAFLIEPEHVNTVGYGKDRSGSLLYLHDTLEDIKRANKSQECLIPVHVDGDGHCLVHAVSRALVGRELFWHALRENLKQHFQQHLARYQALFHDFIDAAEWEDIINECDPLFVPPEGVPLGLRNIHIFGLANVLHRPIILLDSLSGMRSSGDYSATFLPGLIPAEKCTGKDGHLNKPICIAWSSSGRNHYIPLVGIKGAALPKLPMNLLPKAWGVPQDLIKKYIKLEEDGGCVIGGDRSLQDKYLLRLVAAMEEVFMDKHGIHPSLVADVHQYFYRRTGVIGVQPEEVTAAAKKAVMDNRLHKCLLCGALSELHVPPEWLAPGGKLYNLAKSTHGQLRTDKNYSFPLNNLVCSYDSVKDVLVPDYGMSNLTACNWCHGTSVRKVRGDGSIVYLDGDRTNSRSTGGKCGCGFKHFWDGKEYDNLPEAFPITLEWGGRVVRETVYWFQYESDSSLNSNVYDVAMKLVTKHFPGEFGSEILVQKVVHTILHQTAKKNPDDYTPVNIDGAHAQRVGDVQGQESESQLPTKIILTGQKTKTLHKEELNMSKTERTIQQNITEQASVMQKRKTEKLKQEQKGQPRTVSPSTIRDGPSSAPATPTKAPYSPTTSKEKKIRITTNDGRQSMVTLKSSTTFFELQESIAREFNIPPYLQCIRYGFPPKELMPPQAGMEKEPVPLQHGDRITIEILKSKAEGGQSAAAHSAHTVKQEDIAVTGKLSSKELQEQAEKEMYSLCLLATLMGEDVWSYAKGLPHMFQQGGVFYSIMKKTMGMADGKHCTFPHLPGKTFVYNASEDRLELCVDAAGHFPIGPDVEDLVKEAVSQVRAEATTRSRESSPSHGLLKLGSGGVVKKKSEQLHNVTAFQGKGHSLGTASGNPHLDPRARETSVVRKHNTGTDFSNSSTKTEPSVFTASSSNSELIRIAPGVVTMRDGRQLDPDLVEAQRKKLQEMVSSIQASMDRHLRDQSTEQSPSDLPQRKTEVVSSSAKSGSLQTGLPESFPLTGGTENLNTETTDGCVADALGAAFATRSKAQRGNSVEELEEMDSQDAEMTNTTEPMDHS
Experiment: log2 ratio of Biotin-Ahx-Ub-VS probe labelling (fragment/DMSO); higher = less target engagement (more negative = stronger competition), active = hit call of the paper (q ≤ 0.05, log2 ratio ≤ -1)
Conditions: compound concentration: 200 uM; treatment time: 3 h
Experimental: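 Competitive ABPP in HEK293T cell lysate. Lysates were treated with each chloroacetamide fragment at 200 µM for 3 h, then with Biotin-Ahx-Ub-VS (0.5 µM, 1 h), NeutrAvidin-enriched and analysed by diaPASEF LC-MS/MS. Protein LFQ was median-normalised; average log2 ratio is fragment/DMSO from an unpaired t-test (n=3 treated, n=44 DMSO). Hits: q ≤ 0.05, log2 ratio ≤ -1, unique peptides ≥ 2.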

SMILES | log2 ratio of Biotin-Ahx-Ub-VS probe labelling
CN(C)S(=O)(=O)c1ccccc1CNC(=O)CCl | -1.15 (active)
O=C(CCl)N1CCOCCC1c1ccccc1 (stereo not given) | -0.265 (inactive)
Cc1ccccc1OCC(=O)N1CCN(C(=O)CCl)CC1 | -1.16 (active)
CCN(C(=O)CCl)C1CCS(=O)(=O)C1 (stereo not given) | 0.0777 (inactive)
O=C(CCl)N1CCc2sccc2C1 | -0.819 (inactive)
CCC1c2ccsc2CCN1C(=O)CCl (stereo not given) | -0.892 (inactive)
O=C(CCl)NC1CCN(C(=O)C2CCCCC2)CC1 | -0.826 (inactive)
Cc1cc(CC(C)NC(=O)CCl)n[nH]1 (stereo not given) | 0.107 (inactive)
Cc1nc(CNC(=O)CCl)c2ccccn12.Cl | -0.406 (inactive)
O=C(CCl)N1CCCCCC1c1ncon1 (stereo not given) | -0.233 (inactive)
NC(=O)C1CCCCN1C(=O)CCl (stereo not given) | -0.253 (inactive)
CCN1C(=O)C2CN(C(=O)CCl)CCN2C1=O (stereo not given) | 0.103 (inactive)
O=C(CCl)N1CCOC2(CCC2)C1 | -0.0688 (inactive)
O=C(CCl)N1CCCN(C(=O)c2ccc(Cl)cc2)CC1 | -0.589 (inactive)
Cc1ccc(N2CCC(NC(=O)CCl)C2=O)cc1 (stereo not given) | -2.9 (active)
O=C(CCl)NC(Cn1ccccc1=O)c1ccccc1 (stereo not given) | -0.334 (inactive)
Cc1ccc(C)c(NC(=O)CCl)c1 | -1.52 (active)
Cc1ccccc1C1(CNC(=O)CCl)CCOCC1 | -0.843 (inactive)
O=C(CCl)N1CCc2ccccc2C(O)C1 (stereo not given) | -0.506 (inactive)
Cl.O=C(CCl)NCCN1CCc2ccccc21 | -1.9 (active)

SMILES | log2 ratio of Biotin-Ahx-Ub-VS probe labelling
O=C(CCl)N1CCc2nc[nH]c2C1c1ccc(Cl)cc1 (stereo not given) | -1.07 (active)
O=C(CCl)Nc1cc2c(cc1Cl)OCCO2 | -0.947 (inactive)
NC(=O)C(Cc1ccccc1)NC(=O)CCl (stereo not given) | -0.38 (inactive)
Cc1cccc(NC(=O)[C@@H]2CCCN2C(=O)CCl)n1 | -0.551 (inactive)
O=C(CCl)NCCc1ccc(F)cc1 | -0.91 (inactive)
Cc1cccc(N(CCC#N)C(=O)CCl)c1C | -2.23 (active)
O=C(CCl)N1CCC(c2nc3ccccc3o2)CC1 | -2.76 (active)
CC1(NC(=O)CCl)CCS(=O)(=O)C1 (stereo not given) | -0.848 (inactive)
CN(C(=O)CCl)c1nc2ccccc2s1 | -0.54 (inactive)
C#Cc1cccc(NC(=O)CCl)c1 | -2.17 (active)
O=C(CCl)N1CCC(C(O)c2ccc(F)cc2)CC1 (stereo not given) | -0.764 (inactive)
O=C(CCl)N1CCc2[nH]c3ccccc3c2C1 | -2.89 (active)
O=C(CCl)Nc1nc(-c2cccs2)cs1 | -2.02 (active)
Cl.O=C(CCl)NCc1ccnc(Oc2ccccc2F)c1 | -2.73 (active)
Cl.O=C(CCl)N1CCn2cncc2C1 | -0.196 (inactive)
O=C(CCl)N(C1CCCC1)C1CCS(=O)(=O)C1 (stereo not given) | -0.0269 (inactive)
O=C(CCl)NCCc1cccc2ccccc12 | -1.04 (active)
CC(=O)C1CCCCN1C(=O)CCl (stereo not given) | -0.0774 (inactive)
Cc1cccnc1NC(=O)C1CCN(C(=O)CCl)CC1.Cl | -0.543 (inactive)
CC(=O)Nc1ccc(NC(=O)CCl)cc1 | -1.31 (active)
